Measured values from PubChem BioAssay (NCATS).

Experiment: High-throughput drug toxicity screening in the BPDCN cell line Gen2.2 (AID 1224824);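 also: cells exposed to compounds for 48 h before reading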
Details: Gen2.2 BPDCN cells; at 45.8 µM (top of the series) unless noted
In short: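 CellTiter-Glo luminescence read after 48 h compound exposure at 37 C defines viability; percent activity set with DMSO as 100% and bortezomib (9.2 uM final) as 0%. 500 exponentially growing cells per well, RPMI plus 10% FBS.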

Compound	cell viability, % of control (lower = more cytotoxic)
CCOC(=O)[C@H](CCc1ccccc1)N[C@H]1CCc2ccccc2N(CC(=O)O)C1=O	22.7%
S=P(N1CC1)(N1CC1)N1CC1	92%
Nc1nc(F)nc2c1ncn2[C@@H]1O[C@H](CO)[C@@H](O)[C@@H]1O	9.4%
CNS(=O)(=O)CCc1ccc2[nH]cc(C3CCN(C)CC3)c2c1	238%
CC1CC2C3CCC4=CC(=O)C=C[C@]4(C)[C@@]3(F)[C@@H](O)C[C@]2(C)[C@@]1(O)C(=O)CO (stereo partly specified)	115%
Nc1nc(=S)c2[nH]cnc2[nH]1	51.9%
Cc1nnc(NS(=O)(=O)c2ccc(N)cc2)s1	114%
Cc1c(-c2ccc(O)cc2)n(Cc2ccc(OCCN3CCCCCC3)cc2)c2ccc(O)cc12	158%
CCCCc1oc2ccc(NS(C)(=O)=O)cc2c1C(=O)c1ccc(OCCCN(CCCC)CCCC)cc1	5.11%
COc1cc([C@@H]2c3cc4c(cc3[C@H](O)[C@H]3COC(=O)[C@H]23)OCO4)cc(OC)c1OC	7.94%
O=C(NCC1CN(c2ccc(N3CCOCC3=O)cc2)C(=O)O1)c1ccc(Cl)s1 (stereo unspecified)	29.6%
NC(=O)N1c2ccccc2CC(=O)c2ccccc21	104%
CC(=O)[C@H]1CC[C@H]2[C@@H]3CCC4=CC(=O)CC[C@]4(C)[C@H]3CC[C@]12C	83%
Cc1onc(-c2ccccc2Cl)c1C(=O)N[C@@H]1C(=O)N2[C@@H]1SC(C)(C)[C@@H]2C(=O)O	168%
Cc1cccc(Nc2ccncc2S(=O)(=O)NC(=O)NC(C)C)c1	90.1%
CCn1cc(C(=O)O)c(=O)c2cc(F)c(N3CCN(C)CC3)cc21	85.7%
